# PABP FP inh = PABP poly(A) RNA binding inhibitors, primary screen, biochemical, fluorescence polarization, uHTS | Polyadenylate-binding protein 1 (Homo sapiens), P11940 | inhibition, % at 35 µM | hit rate 1% among 290,000 | AID 2014, 2009;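 note: calls also rest on retests at 20 µM and on dose response follow-up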
# eIF4E 4G PPI = eIF4E–eIF4G protein interaction inhibitors, primary screen, biochemical, uHTS, TR-FRET, eIF4GI fragment; Eukaryotic translation initiation factor 4E (Mus musculus) + Eukaryotic translation …; TR-FRET eIF4E-eIF4GI(517-606) binding, 2 h; inhibition, % at 21.7 µM; hit rate 0.37% among 220,000;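 active = inhibition above about 30%, limit read from the data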;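 note: 0% = full FRET control wells and 100% = background wells lacking eIF4GI fragment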
# PERK inhibitor = block of dimerizer-induced PERK translation repression, primary screen, PERK inhibitor project, CHO PERK-DD cells, SEAP luminescence, HTS; hit rate 0.17% among 220,000; inhibition, % at 5.6 µM; CHO PERK-DD fusion, SEAP luminescence translation reporter;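 active = inhibition above the mean inhibition of all tested compounds plus 3 SD, set separately per screening campaign, cut at about 2.9% in these data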;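 note: PERK kinase domain activated by AP20187 dimerizer at 100 nM; 0% = DMSO with dimerizer and 100% = rapamycin at 8.4 µM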
# Target sequence (Q9NZJ5 whole entry, looked up, the tested form may be a part): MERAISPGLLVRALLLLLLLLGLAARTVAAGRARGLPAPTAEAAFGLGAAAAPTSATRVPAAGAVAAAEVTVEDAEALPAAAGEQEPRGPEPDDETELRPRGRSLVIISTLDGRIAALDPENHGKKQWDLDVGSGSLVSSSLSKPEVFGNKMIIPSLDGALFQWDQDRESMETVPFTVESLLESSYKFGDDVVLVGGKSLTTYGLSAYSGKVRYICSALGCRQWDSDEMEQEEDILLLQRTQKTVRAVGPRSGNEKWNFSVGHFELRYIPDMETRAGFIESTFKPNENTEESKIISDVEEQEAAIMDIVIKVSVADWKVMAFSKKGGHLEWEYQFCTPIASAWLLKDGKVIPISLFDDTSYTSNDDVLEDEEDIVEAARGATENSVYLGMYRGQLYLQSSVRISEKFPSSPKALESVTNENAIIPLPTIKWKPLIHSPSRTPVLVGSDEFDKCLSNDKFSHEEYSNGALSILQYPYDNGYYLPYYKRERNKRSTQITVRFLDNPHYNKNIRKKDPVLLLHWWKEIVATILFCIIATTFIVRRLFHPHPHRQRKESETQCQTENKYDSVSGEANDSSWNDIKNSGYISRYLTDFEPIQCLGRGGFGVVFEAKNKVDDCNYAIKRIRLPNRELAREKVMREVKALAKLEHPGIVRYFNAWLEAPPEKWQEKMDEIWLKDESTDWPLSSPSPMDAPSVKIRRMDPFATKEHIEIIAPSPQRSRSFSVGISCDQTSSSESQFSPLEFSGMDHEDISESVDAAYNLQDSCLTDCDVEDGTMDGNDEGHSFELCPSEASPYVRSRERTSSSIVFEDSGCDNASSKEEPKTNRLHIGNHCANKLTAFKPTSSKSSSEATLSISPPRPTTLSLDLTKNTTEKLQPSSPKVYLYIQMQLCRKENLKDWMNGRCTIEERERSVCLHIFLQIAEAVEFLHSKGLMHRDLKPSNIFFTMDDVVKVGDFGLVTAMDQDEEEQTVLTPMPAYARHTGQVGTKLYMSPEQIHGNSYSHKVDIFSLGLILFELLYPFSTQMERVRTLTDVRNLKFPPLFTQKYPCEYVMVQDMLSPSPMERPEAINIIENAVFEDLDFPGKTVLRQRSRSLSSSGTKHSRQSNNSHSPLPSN
# eIF4H FP inh = human eIF4H binding inhibitors, primary screen, translation initiation inhibitor project, biochemical, uHTS, fluorescence polarization; eIF4H fluorescence polarization binding assay; Eukaryotic translation initiation factor 4H (Homo sapiens), Q15056; hit rate 0.94% among 290,000; AID 2012, 2009; inhibition, % at 35 µM;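 note: calls also rest on retests at 20 µM and on dose response follow-up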
# PABP1 MLLE inh = inhibitors of PABP1 MLLE–PAM2 peptide binding, primary screen, biochemical, fluorescence polarization, FITC-PAM2, GST-MLLE. hit rate 0.36% among 360,000. AID 588489, 2011. inhibition, % at 20 µM; in the data active = inhibition above about 35%, passing the limit was not always enough;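 note: plate controls were DMSO wells with GST-MLLE for no effect and wells lacking GST-MLLE protein for full effect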
# An asterisk follows results filed as active; i = inactive; ? = inconclusive; nt = no result shown; + = active, no number; [ ] = another dose, or the depositor's remark. This is a sample that favours compounds with a hit; in the whole collection about 1.6% have one here. Unless noted, the rule behind the calls is not given here.
SMILES,PABP FP inh,eIF4E 4G PPI,PERK inhibitor,eIF4H FP inh,PABP1 MLLE inh
COc1ccc(C2/C=C\CN(C(=O)c3ccccc3)[C@H](Cc3ccccc3)C(=O)N2Cc2ccc(F)cc2)cc1 (stereo partly specified),3.7,60.0*,nt,-10.3,-12.7
O=S(=O)(Nc1cc(Sc2cccc3cccnc23)c(O)c2ccccc12)c1ccccc1,+,0.6,0.4,75.2*,nt
Cc1cc(-c2nnc(SCC(=O)c3ccc(F)cc3)o2)no1,-0.7,-2.6,0.7,-7.1,5.0
CCc1c(C)sc(NC(=O)C2CCCCC2C(=O)O)c1C(N)=O (stereo unspecified),40.0,55.0*,1.1,26.7,31.2
CCOc1ccc(C(=O)NCC(c2cccs2)N(C)C)cc1OCC (stereo unspecified),-10.0,1.6,-0.4,86.6*,0.2
COc1cc(/C=N/NC(=O)c2nc3ccccn3c2C)cc(OC)c1O,8.0,7.3,0.8,0.8,-4.6
Cn1c(CO)cnc1S(=O)(=O)Cc1ccc(Cl)cc1,7.0,-0.3,-0.2,1.5,14.4
COc1ccccc1NC(=O)/C=C1\NC(=O)CS1,-11.4,-1.7,0.5,-2.6,-2.2
O=C(CCS(=O)(=O)c1ccc(Cl)cc1)NCCC1=CCCCC1,-5.5,nt,nt,-12.1,-16.4
N#CC1(C#N)COC23CCCCC2C1(C#N)C(=N)O3 (stereo unspecified),32.1*,5.1,0.2,50.8,39.4
O=C(NC(=S)Nc1ccc(NC(=O)c2cccs2)cc1)c1cc2ccccc2o1,25.3*,-5.9,0.7,96.4*,18.1
Cc1c(N2C(=O)/C(=C3\C(=O)N(CC(=O)O)c4ccccc43)SC2=S)c(=O)n(-c2ccccc2)n1C,8.6,-2.5,0.9,0.7,51.7*
Cc1cccc(S(=O)(=O)c2c(N)n(/N=C/c3ccco3)c3nc4ccccc4nc23)c1,32.4,-2.3,-0.4,19.5,-19.6
CCCc1cc(=O)oc2cc(C)c(CN3CCCC3)c(O)c12,99.2*,-0.8,0.5,79.9*,-37.0
CNC(=O)/C(C#N)=C\c1ccc(CNS(=O)(=O)c2ccccc2)o1,6.3,0.1,0.5,8.9,-7.3
Cc1ccc(NS(=O)(=O)c2cc(NC(=O)C(C)Oc3ccccc3)ccc2C)c(C)c1 (stereo unspecified),9.7,-1.6,-0.6,-5.0,-4.1
C=CCN(CC=C)CCOc1ccc(C)cc1[N+](=O)[O-],-10.3,0.9,0.2,12.2,10.2
Cn1cccc1-c1cc(C(=O)N2CCc3c([nH]c4ccccc34)C2c2ccccn2)[nH]n1 (stereo unspecified),-13.1,73.4*,-1.0,2.7,-3.2
COc1cc(C(=O)NC2=NCCS2)cc(OC)c1OC,0.7,-15.0,-0.1,-6.3,2.6
COc1ccc(N2CCN(CC(=O)Nc3nnc(-c4ccccc4)s3)CC2)cc1,2.6,-2.8,-0.1,2.3,-1.5
C=CCn1c(=O)/c(=C\c2ccccn2)s/c1=C(/C#N)C(=O)NCC1CCCO1 (stereo unspecified),32.1,-1.3,-0.6,?,-23.3
Fc1ccc2c(c1)c1n[nH]c(=S)nc1n2CCc1ccccc1,5.3,nt,nt,-10.2,40.3*
O=C(Cn1c2[n+](c3ccc(C(F)(F)F)cc31)CCCCC2)Nc1ccccc1,3.7,34.0*[fluorescence artefact?],-0.2,5.3,-106.0
N#C/C(=C\c1ccccc1[N+](=O)[O-])C(=O)NCc1ccccc1,41.3*,5.1,1.1,69.4*,57.1*
CC1CCc2c(sc(NC(=O)C3CCCO3)c2C#N)C1 (stereo unspecified),-9.2,2.1,0.9,-0.7,1.4
SMILES,PABP FP inh,eIF4E 4G PPI,PERK inhibitor,eIF4H FP inh,PABP1 MLLE inh
O=C(COC(=O)c1cncc(Br)c1)Nc1nnc(-c2ccccc2)o1,32.8,nt,nt,70.4*,-10.8
CCc1ccc2[nH]cc(C(=O)OCCOC)c(=O)c2c1,-1.6,5.6,-0.5,-3.5,7.8
CC1(C)c2ccccc2N2CCC(=O)NC21/C=C/c1ccco1 (stereo unspecified),105.1*,2.9,0.1,?,-74.8
Cc1ccc(Sc2ccc(CO)cc2[N+](=O)[O-])cc1,15.2,-0.9,0.4,5.2,-11.9
C=C(C)C(=O)Nc1cccc(C2=NOC3(C2)C[C@@H](C(N)=O)N(C(=O)CCCCC)C3)c1 (stereo partly specified),69.9*,8.6,nt,80.8*,nt
OC[C@H]1O[C@@H](n2cnc3c(NC4CCCC4)nc(Cl)nc32)[C@H](O)[C@@H]1O,nt,nt,nt,nt,5.1
O=C(Cc1nnc(NC(=O)c2ccccc2)s1)N/N=C/c1ccco1,6.2*,4.2,0.5,82.5,-12.9
S=c1[nH]nc(-c2ccc(Cl)cc2)n1/N=C/C=C/c1ccco1,80.4*,-0.1,0.6,82.8*,-11.3
O=C(CCC1N=C2c3ccccc3N=C(SCc3ccccc3Cl)N2C1=O)NCc1ccco1 (stereo unspecified),3.0,0.7,-1.7,-10.2,0.8
O=[N+]([O-])c1cc(Br)cc(C=Nc2ccc3c(c2)OCO3)c1O,56.1*,9.3,0.9,69.4*,-6.1
Cc1ccc(Oc2nnc(-c3ccccc3)c3ccccc23)cc1,8.1,8.1,0.2,-4.6,-7.7
CCCCCC(=O)N1CC2(CC(c3cccc(NC(=O)[C@@H]4CCC(=O)N4)c3)=NO2)C[C@@H]1C(N)=O (stereo partly specified),9.1,-1.6,nt,5.3,0.3
NC(=O)NC(=O)COC(=O)c1cccc(NS(=O)(=O)/C=C/c2ccccc2)c1,-6.4,34.4*,-0.7,1.3,-28.7
N#CC1=C(N)NC(=S)C(C(N)=O)C1c1ccc([N+](=O)[O-])cc1 (stereo unspecified),2.2,-7.7,0.9,7.7,38.6*
CNc1nc(-c2ccccc2)cc(C(F)(F)F)c1C#N,82.7*,0.2,0.0,96.0*,8.4
N#CC12COC3(CCCCC3C1(C#N)C#N)OC2=N (stereo unspecified),?,-2.7,0.3,?,49.1*

# Source: PubChem BioAssay
